PubChem BioAssay (NCI)
The panel holds about 83,000 compounds, 20% with a hit somewhere; the sample as a whole holds those more often.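 How to read the values: 0–100, growth inhibition (40 = 60% inhibited); 0, no net growth; -100 to 0, cell death (-40 = 40% of starting cells died; -100 = all dead).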 Values without a mark were called inactive. The source made the active and inactive calls. Rule for the calls: active = growth percent below 10; inactive = the rest.

What follows are compounds tested on HL-60(TB) leukemia (assay: NCI-60 one-dose screen, 48 h (100 = growth as untreated, 0 = no growth, -100 = all killed)). Settings: 10 µM unless noted.
For `COC(=O)CC/C(C)=N\Nc1ccc([N+](=O)[O-])cc1`, the growth was 24.5%. `COc1ccc2cc(-c3nc4ccc(C)cn4c3NCc3ccco3)c(=O)[nH]c2c1` gave a growth of 67.5%. With `CN1CCn2c(c(Sc3ccc(C(=O)NO)cc3)c3ccccc32)C1=O` the growth was -1.35% (active). In the case of `Cc1cccc(Cl)c1NC(=O)c1ccc2nc(NC(=O)NC3CCN(C)CC3)sc2c1`, the growth is reported as 123%. `CCc1ccc(CNc2ccc(N3CCOCC3)c(C(=O)O)c2)cc1` was tested, and the growth was 100%. For `c1ccc(-c2nn(-c3ccccc3)[n+](-c3cccc4ccccc34)n2)cc1`, the growth was -25.8% (active). For `Oc1ccc(N=Nc2nccs2)c(O)c1`, the growth was 5.98% (active). Compound `NC(=O)c1c(Nc2ccccc2)nn2cc(-c3nc4ccccc4s3)c(N)nc12` has a growth of 101%. With `CC(=O)/C(Br)=C/c1ccc(Br)o1` the growth was -18.8% (active). For `COc1cc2nc(Nc3cccc(Cl)c3)nc(N)c2cc1OC`, the growth was 87.1%. `Nc1ccc([N+](=O)[O-])cc1N=C/C=C/c1ccccc1` was tested, and the growth was 9.14% (active). With `O=C(/C=C/c1c[nH]c2ccccc12)c1cc2ccccc2o1` the growth was 37.9%. In the case of `CCC(C)(C)C1CCC(O)CC1` (stereo not given), the growth is reported as 83.8%. `CC(=O)[C@H]1CC[C@H]2[C@@H]3CC[C@@H]4CC=C(C=O)C[C@]4(C)[C@H]3CC[C@]12C` showed a growth of 78.2%. Work on `COc1ccc(-c2c(N)n[nH]c2-c2ccc(Cl)cc2O)cc1OC` yielded a growth of 91.9%. In the case of `COC(=O)CCc1n(Cc2ccc3ccccc3c2)c2ccccc2[n+]1Cc1ccc2ccccc2c1`, the growth is reported as -49.1% (active). `CCC[S@](=O)c1ccc2nc(NC(=O)OC)[nH]c2c1` showed a growth of 77.1%. In the case of `COc1ccc(/C=N\NC(=O)c2ccc3nc(-c4ccc(Cl)cc4)[nH]c3c2)cc1`, the growth is reported as 96.3%. With `O=C(COc1ccc(/C=C2\COc3ccccc3C2=O)cc1)Nc1nccs1` the growth was -11.4% (active). For `COc1cccc(NC(=O)c2sc3nc4c(cc3c2N)C(=O)CCC4)c1`, the growth was -2.55% (active). `CCOC(=O)OCC(=O)[C@@]1(O)CC[C@H]2[C@@H]3CCC4=CC(=O)CC[C@]4(C)[C@H]3[C@@H](O)C[C@@]21C` was tested, and the growth was 108%. In the case of `COc1cc(/C=C2\CN(S(=O)(=O)c3ccccc3)C/C(=C\c3cc(CN4CCCC4)c(O)c(OC)c3)C2=O)cc(CN2CCCC2)c1O`, the growth is reported as -14.8% (active). `CN(C)CC(C)(C)C(=O)/C=C/c1ccccc1` was tested, and the growth was -15.3% [25 µM] (active). For `COc1ccc(CSc2nc3cc(OC)c(OC)cc3c(=O)n2-c2ccc(OC)cc2OC)cc1`, the growth was 112%. For `O=C(CNC1CCCCC1)Nc1ccc(-c2nc3ccccc3s2)cc1`, the growth was 66.8%. For `C[C@@H](Oc1cc(-c2cnn(C3CC4(CCCNC4)C3)c2)cnc1N)c1c(Cl)ccc(F)c1Cl` (stereo not given in full), the growth was -41% (active). In the case of `N#Cc1c(-c2cccc(Cl)c2)cc(-c2cccc(F)c2)[nH]c1=O`, the growth is reported as -58.3% (active). `O=C(Nc1ccc(-n2cc(-c3ccncc3)c(-c3ccc(Cl)c(O)c3)n2)cc1)c1ccc(Cl)c(C(F)(F)F)c1` was tested, and the growth was -29.1% (active). `CNC(=O)c1[nH]cc(-c2ccc(OC)cc2)c1-c1cc(OC)c2c(c1OC)OCO2` gave a growth of 96.4%. Compound `O=c1[nH]c(-c2ccc(Cl)cc2)cn1-c1ccc(-n2cc(-c3ccc(Cl)cc3)[nH]c2=O)cc1` has a growth of 112%. `CCCCOc1ccc(C(C)(C)c2ccc(OCCCC)cc2)cc1` was tested, and the growth was 92.5%. `C=C1C(=O)O[C@H]2[C@H]1CC/C(COC(=O)/C=C/c1c[nH]c3ccccc13)=C\CC[C@@]1(C)O[C@@H]21` was tested, and the growth was -18.7% (active). In the case of `Nc1cc(N)c2nc(NCCc3ccc(Cl)c(Cl)c3)cnc2c1`, the growth is reported as -74.3% (active). Compound `CCCNS(=O)(=O)c1ccc(Cl)cc1` has a growth of 105%. `Cc1cc(C)c2c(NC(=O)Nc3ccc(Cl)c(Cl)c3)n[nH]c2n1` showed a growth of 96.9%. For `CC(/C=C/c1ccccc1)=N/NC(=O)c1ccncc1`, the growth was 92.2%. `CCOc1ccccc1-c1cc(-c2cccs2)c(C#N)c(=O)[nH]1` gave a growth of 78.9%. With `Cc1ccc(C)c2c1sc1nc3n[nH]c(N)c3c(=N)n12` the growth was 112%. `O=C1OCC2=C1C(c1ccc(Cl)c(Cl)c1)c1cc3c(cc1N2CCO)CCC3` (stereo not given) was tested, and the growth was -13.1% (active). Compound `O=C1/C(=C/c2cccc3cnccc23)Cc2cc(F)ccc21` has a growth of 105%.
